# Data from PubChem BioAssay AID1220 (Sanford-Burnham Center for Chemical Genomics, 2008).
# Hit rate of the full screen: of about 190,000 compounds, about 1,300 (0.68%) were called active. Many of the other results were omitted from the sample, so actives are more common in it than they were. Values without a mark were called inactive. Rule as the data show it: active = inhibition above about 50%; inactive = the rest.
# Target: Mannose-6-phosphate isomerase (Homo sapiens) (UniProt P34949)
# Experiment: MPI inhibition at elevated mannose 6-phosphate – biochemical, fluorescence intensity, high mannose 6-phosphate, primary screen (AID 1220)
# Conditions: recombinant PMI enzyme, coupled fluorescence intensity; at 20 µM; hits give high values
# Mannose-6-phosphate isomerase (Homo sapiens), sequence (P34949 whole entry, looked up): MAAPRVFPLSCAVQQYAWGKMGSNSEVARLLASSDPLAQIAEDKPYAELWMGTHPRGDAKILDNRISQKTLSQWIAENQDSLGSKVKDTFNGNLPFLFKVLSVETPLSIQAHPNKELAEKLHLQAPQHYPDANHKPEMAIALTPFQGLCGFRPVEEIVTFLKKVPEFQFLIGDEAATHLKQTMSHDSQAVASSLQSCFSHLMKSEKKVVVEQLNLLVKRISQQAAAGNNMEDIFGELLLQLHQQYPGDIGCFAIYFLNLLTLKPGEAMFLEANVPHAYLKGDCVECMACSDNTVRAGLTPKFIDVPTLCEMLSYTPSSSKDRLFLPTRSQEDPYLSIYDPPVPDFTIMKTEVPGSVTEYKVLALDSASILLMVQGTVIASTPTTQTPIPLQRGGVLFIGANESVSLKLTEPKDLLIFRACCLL
row,SMILES,inhibition
1,Cc1cc2n(n1)SC(Nc1ccccc1)N2 (configuration not stated),-0.8%
2,CCOC(=O)CNC(=O)CSc1nnc(-c2ccco2)n1N,6.3%
3,CCc1ccc(C2C(C#N)=C(N)N(N(C)C)C3=C2C(=O)CCC3)s1 (configuration not stated),59.7% (active)
4,CCOC(=O)Cn1c(=O)oc2cc(S(=O)(=O)Nc3c(C)cc(C)cc3C)ccc21,5.9%
5,O=C(O)C1C2CCC(O2)C1C(=O)Nc1cccc(F)c1 (configuration not stated),-3.7%
6,Cn1c(Cn2c(=O)sc3ccccc32)nnc1SCc1cccc(F)c1,-7.7%
7,O=C(CCC1CCCC1)Nc1nnc(-c2ccc3c(c2)OCO3)s1,1.1%
8,Oc1ccc2ccccc2c1CN1CCN(c2ccccc2F)CC1,29.8%
9,COc1cccc(C2CC(=O)N3CN(c4cccc(Cl)c4C)CSC3=C2C#N)c1OC (configuration not stated),0.2%
10,Cc1c(C(=O)Nc2cccc3cccnc23)oc2ccccc12,-0.2%
11,O=C(Nc1cccn2ncnc12)C(F)(F)F,-1.2%
12,CCC(=O)NC(=S)Nc1cccc(NC(=O)c2ccco2)c1,9.6%
13,Cc1ccc2cc(CN(Cc3ccccc3)Cc3nnnn3C3CCCC3)c(=O)[nH]c2c1,5.3%
14,CCCC(=O)OCCNc1cc(Sc2nccn2C)c2nonc2c1[N+](=O)[O-],30.4%
15,CN1C(=O)c2cccc3c(Cl)ccc(c23)C1=O,-5.2%
16,CCCCCCCCCCCCCCCC[n+]1cccc2ccccc21,-9.4%
17,Cc1ccc(NC(=S)Nc2ccc3cn[nH]c3c2)c(C)c1,44%
18,N#CCC(=O)N/N=C/c1ccc(OC2CSC2)cc1,6.6%
19,Cc1ccc(NS(=O)(=O)Cc2ccccc2)nc1,16.5%
20,CCCCOC(=O)c1ccc(S(N)(=O)=O)o1,-1.2%
21,Cc1ccc(C2NC(=O)c3c(sc(C)c3C)N2)c(O)c1 (configuration not stated),-21.9%
22,Cc1cc2c3c(c1)C1(C(=O)N3C(C)(C)CC2C)C(C#N)=C(N)Oc2cc(O)ccc21 (configuration not stated),18.9%
23,COc1ccc(OC)c2c1C(=O)c1ccccc1C2=O,-55.2%
24,Cc1cc(C)nc(/N=C2\NC(=O)CC(C(=O)O)N2c2ccc(F)c(Cl)c2)n1 (configuration not stated),-5.5%
25,COc1ccc2[nH]c(=O)c(CNc3ccc(C)c(C)c3)cc2c1,48.9%

row,SMILES,inhibition
1,Oc1ccc(-c2cn3c(n2)SCC3)cc1,-10.9%
2,CCOC(=O)c1c(C)c(C(=O)NCc2cccnc2)c(C)n1C,-0.6%
3,COc1ccc(C(=O)N(CN2CCCC2=O)c2ccccc2OC)cc1OC,18.2%
4,Cc1ccc2[nH]c3c(=O)n(CCN4CCNCC4)cnc3c2c1,24.5%
5,Cc1cc(C)n(-c2ccc(C(=O)O)cc2)n1,30.6%
6,COc1ccc(OC)c(-n2c(-c3cccc(S(=O)(=O)N(C)C)c3)n[nH]c2=S)c1,15.9%
7,Cc1ccc(C2=NN(CC(=O)NCc3cccs3)C(=O)CC2)cc1,3.3%
8,Cc1cc2cc(NC(=O)c3ccco3)ccc2[nH]1,10.8%
9,CC(C)C1C(C#N)=C(N)Oc2n[nH]c(-c3ccccc3)c21 (configuration not stated),9%
10,CC(C)COc1ccc(S(=O)(=O)n2cc(F)c(=O)[nH]c2=O)cc1,50.5% (active)
11,O=C(NCc1ccc(Cl)cc1)C(=O)NCC(c1cccnc1)N1CCN(c2ccc(F)cc2)CC1 (configuration not stated),2.5%
12,O=C(CNCc1ccncc1)Nc1cc(S(=O)(=O)N2CCCCC2)ccc1Cl,-89%
13,CCn1c(C)nc2cc(C(=O)N/N=C/c3ccccc3C)ccc21,-6.4%
14,Cc1ccc(OCC(=O)NCc2ccco2)c([N+](=O)[O-])n1,1.9%
15,C=CCNC(=S)Nc1ccccc1,9%
16,Cc1cc(N/N=C/c2ccc(O)cc2O)nc(-c2ccccc2O)n1,52.9% (active)
17,CCOc1cc2[nH]c(=O)n(CCCN3CCN(c4ccc(OC)cc4)CC3)c(=O)c2cc1OCC,21.4%
18,C=CCn1c(N)c(C(=O)Nc2ccc(C)c(C)c2)c2nc3ccccc3nc21,41.2%
19,N#Cc1c(N)n(CCNC(=O)c2ccccc2)c2nc3ccccc3nc12,24.7%
20,CCOc1cc(CNc2ccc(S(N)(=O)=O)cc2)cc(Cl)c1OC,2.7%
21,CC(CCc1ccccc1)NC(=O)CN1CCN(c2ccccc2)CC1 (configuration not stated),8.2%
22,CC(O)CNCc1ccc(-c2ccccc2)cc1 (configuration not stated),0.1%
23,O=S(=O)(NCc1ccc2c(c1)OCO2)c1cccc(S(=O)(=O)N2CCOCC2)c1,52.5% (active)
24,COC(=O)C1=C(C)OC(N)=C(C#N)C1c1ccco1 (configuration not stated),2.9%
25,Cc1cc2cc(CCNC(=O)c3cccc([N+](=O)[O-])c3)c(=O)[nH]c2cc1C,-2.2%

row,SMILES,inhibition
1,O=C1CN(C(=O)COC(=O)/C=C/c2ccco2)c2ccccc2N1,1.6%
2,COc1ccc(NC2=C(Cl)C(=O)N(CCc3ccccc3)C2=O)cc1,4.8%
3,CCc1nnc(NC(=O)CCC(=O)N2CCN(CCc3ccccc3)CC2)s1,-5.9%
4,CCOC(=O)Cc1csc(NC(=O)CSc2nnc(Cc3csc(N)n3)n2C)n1,14.4%
5,O=C(/C(=N/N=C/c1ccc(O)c(O)c1)c1ccccc1)c1ccccc1,24.9%
6,O=C(COC(=O)c1cccs1)NCc1ccco1,-3.4%
7,O=C(/C=C\NCC(=O)c1ccccc1)c1ccc(F)cc1,-70.8%
8,COc1ccc(-c2nn3c(-c4ccc(F)cc4)nnc3s2)cc1,-6.8%
9,CCN(CC)CCCNC(=O)c1ccc2c(SCC(=O)O)c3c(nc2c1)CCC3,-9.3%
10,O=[N+]([O-])c1cc(C=Nc2ccc3ccccc3c2)ccc1Br,51.5% (active)
11,C=CCOc1ccc(C=Nc2ccc(OC)cc2)c(O)c1,49%
12,CCN1/C(=N\N)c2cccc3cccc1c23,-13%
13,COc1cccc2c1C(=O)c1ccc3ccccc3c1C2=O,-81.6%
14,COC(=O)c1ccc(C)c(N(CCO)CCO)c1,0.5%
15,COCCn1c(C)cc(C(=O)COc2cccnc2[N+](=O)[O-])c1C,59.4% (active)
16,O=C(O)c1cc(S(=O)(=O)N2CCOCC2)ccc1N1CCOCC1,-9.3%
17,CCCc1nc(N)c(C#N)c(-c2cccnc2)c1CC,9.6%
18,CN(C)c1c([N+](=O)[O-])cc2[nH]c(=O)[nH]c2c1[N+](=O)[O-],9.6%
19,O=C(NCCc1ccc(Cl)cc1)c1cnc2n(c1=O)CCS2,4.8%
20,CCC(=O)Nc1ccc(Cl)c(NC(=O)c2ccc(Br)o2)c1,1.8%
21,COc1ccc(NC(=S)Nc2ccc(N(C)C(C)=O)cc2)cc1,17.5%
22,CC1C(C#N)=C(N)OC2=C1C(=O)CC(c1ccccc1)C2 (configuration not stated),10.5%
23,O=S(=O)(c1ccc2c(c1)oc1ccccc12)N1CCOCC1,3.7%
24,CCCn1c(O)c(CN2CCCCC2)c(C)c(C#N)c1=O,57.4% (active)
25,CCc1nnc(NC(=O)CSc2nnc3c4ccccc4n(C)c3n2)s1,2%

row,SMILES,inhibition
1,C=CCNC(=S)N1CCN(c2ncc3c(=O)c(C(=O)O)cn(CC)c3n2)CC1,14.8%
2,CC(=O)Nc1ccc(N(C(=O)CNC(=O)c2ccco2)C(C(=O)NCC2CCCO2)c2ccccc2)cc1 (configuration not stated),-1.6%
3,O=C(O)CCc1ccc(-c2cccs2)n1CCc1ccccc1,3.8%
4,Cc1nc(Nc2ccc(Cl)cc2)c2nnn(Cc3ccccc3)c2n1,3.1%
5,O=C(CSCc1nc2ccccc2[nH]1)Nc1ccc(Oc2ccccc2)cc1,10.1%
6,COn1c(C)c(C(C)=O)c2c3nonc3ccc21,58% (active)
7,COc1ccc2[nH]c3c(=O)n(Cc4ccc(C(=O)NCC5CCCO5)cc4)c(=S)[nH]c3c2c1 (configuration not stated),3.5%
8,CCN(CC)c1ccc(C=Nc2cc(C)cc(C)c2)c(O)c1,52.8% (active)
9,Cc1ccc(NC(=O)CS(=O)CC(=O)NCCCN(C)c2ccccc2)cc1 (configuration not stated),11.5%
10,CCC(C)C(NC(=O)c1ccc(Cl)cc1Cl)C(=O)O (configuration not stated),1.7%
11,NC(=S)Nc1cc2ccccc2c2ccccc12,65.4% (active)
12,CCOc1ccc(N2C(=O)/C(=C/c3ccc(C)o3)N(C)C2=S)cc1,43.2%
13,CCN1C(=O)/C(=C2/C=CC=CN2C)SC1=S,9.3%
14,C=CCc1ccccc1OCCNCc1ccccc1,1%
15,Cc1[nH]nc2ncc(C(=O)c3cc(F)ccc3O)cc12,-5.1%
16,CCOC(=O)C1(C)C=C(Nc2ccc(OC)cc2)C(=O)N1c1ccc(OC)cc1 (configuration not stated),18%
17,Cc1ccc(N=Cc2ccc(N(C)C)cc2)cc1,9.3%
18,O=C(CN1CCC(NC(=O)Cc2ccccc2)CC1)Nc1ccccc1Br,-0.4%
19,CC(=O)Nc1ccc(S(=O)(=O)NNC(=O)COc2cccc3ccccc23)cc1,1.3%
20,CCC(C)NS(=O)(=O)c1ccc(F)c(C(=O)Nc2c(F)cc(F)cc2Br)c1 (configuration not stated),-19.4%
21,c1ccc(-c2cc3nccc(-c4ccccn4)n3n2)cc1,61.5% (active)
22,Nc1nc(SCC(=O)Nc2cc(S(=O)(=O)N3CCOCC3)ccc2Cl)n[nH]1,-10.9%
